# PubChem BioAssay (Tox21)
# Results filed as inconclusive are left out. Unmarked numbers belong to inactive results. The call rests on the fitted dose curve; in most records, active means well fitted cell-killing curve with a large enough effect in the repeat runs; inconclusive means weak or mixed curves, or effect the other way; inactive means no such curve, though single readings can be large or run the other way.
# Assay: qHTS assay for small molecule activators of the heat shock response signaling pathway - cell viability counter screen (AID 743209); further: nearly all actives have a fitted effect of over 50% in size
# Conditions: HSE-bla HeLa viability, CellTiter-Glo luminescence, 5 h; series mostly up to 62.6 µM; activity change, negative = cytotoxicity: at the top concentration
# From the text: U.S. Tox21 Program National Center for Advancing Translational Sciences [NCATS] NIH Chemical Genomics Center [NCGC] U.S. Environmental Protection Agency [EPA] National Institutes of Environmental Health Sciences [NIEHS] National Toxicology Program [NTP] U.S. Food and Drug Administration [FDA] Tox21 Assay Overview: Various chemicals, environmental and physiological stress conditions may lead to the activation of heat shock response/ unfolded protein response (HSR/UPR). There are three heat shock transcription factors (HSFs) (HSF-1, -2, and -4) mediating transcriptional regulation of the human HSR. To identify the compounds that activate HSR signaling, HSE-bla HeLa cell line (Invitrogen, Carlsbad, CA, USA) containing a beta-lactamase reporter gene under the control of the heat shock response elements was used to screen Tox21 10K compound library. The cytotoxicity of the Tox21 compound library against the HSE-bla HeLa cell line was tested in parallel by measuring the cell viability using CellTiter-Glo assay (Promega, Madison, WI) in the same wells.
# Tox21 Assay Protocol Summary: The CellSensor HSE-bla HeLa cells (Invitrogen, Carlsbad, CA, USA) were dispensed at 1500 cells/6uL/well into 1536-well black wall/clear bottom plates using a Multidrop combi (Thermo Fisher Scientific, Waltham, MA) dispenser. After the assay plates were incubated at 37 C and 5% CO2 overnight, 23 nL of compounds dissolved in DMSO, positive controls or DMSO only was transferred to the assay plate by a Pintool station (Kalypsys, San Diego, CA). The plates were incubated at 37 C for 5 h. After 1 uL of LiveBLAzerTM B/G FRET substrate was added using a Flying Reagent Dispenser (FRD, Beckman Coulter, Indianapolis, IN, USA), the plates were incubated at room temperature for 2.5 h, and fluorescence intensity was measured by an Envision plate reader (PerkinElmer, Shelton, CT). For cell viability readout that measures cytotoxicity, 3 ul/well of CellTiter-Glo reagent was added into the assay plates using a FRD. After 30 min incubation at room temperature, the luminescence intensity in the plates was measured using a ViewLux (PerkinElmer) plate reader.
# On the % scale 0 is the no-effect control and ±100 the full control effect.
row,SMILES,"activity change, negative = cytotoxicity"
1,c1ccc(-c2ccc(-c3ccccc3)cc2)cc1,3.45% [at 29.1 µM]
2,O=C(N[C@@H](Cc1ccccc1)[C@@H](O)C(=O)N1C[C@@H](O)[C@@H](O)C1)c1cc2cc(Cl)ccc2[nH]1,5.57%
3,CC1(C)CC(O)CC(C)(C)N1[O],2.14%
4,C=CC(O)CCCCC (stereo not given),6.17%
5,O=C(Cl)c1cc(Cl)cc(Cl)c1,7.37% [at 81.1 µM]
6,Cc1ccc(NC=O)c(C)c1,20.9%
7,CC(=O)Nc1cccc(N)c1,7.33% [at 81.1 µM]
8,CCc1ccc2c(c1)C(=O)c1ccccc1C2=O,-5.69%
9,NCCOCCOCCN,-9.49%
10,CCCCCCCCCC(C)C=O (stereo not given),-6.71%
11,CC(C)Cc1nccs1,2.82% [at 81.1 µM]
12,COc1cc(CNC(=O)CCCC/C=C/C(C)C)ccc1O,4.02%
13,CCN(CC)CC(=O)OCC(=O)[C@@]1(O)CC[C@H]2[C@@H]3CCC4=CC(=O)CC[C@]4(C)[C@H]3[C@@H](O)C[C@@]21C,-7.72%
14,C[C@H](N)C(=O)N[C@@H](C)C(=O)NC1[C@H]2CN(c3nc4c(cc3F)c(=O)c(C(=O)O)cn4-c3ccc(F)cc3F)C[C@@H]12 (stereo not given in full),15.6%
15,CC[C@H](NC(C)C)[C@H](O)c1ccc(O)c2[nH]c(=O)ccc12,2.02%
16,O=C(Nc1ccc2c(c1)Cc1ccccc1-2)C(F)(F)F,-5.6%
17,C=Cc1ccc(C=C)cc1,-3.92% [at 81.1 µM]
18,CC1=C(C)C(=O)C(C(CCCCCC(=O)O)c2ccccc2)=C(C)C1=O (stereo not given),-25%
19,O=C(OCCCCCOC(=O)c1ccccc1)c1ccccc1,1.54%
20,O=C(O)CNc1ccccc1,0.0744%

row,SMILES,"activity change, negative = cytotoxicity"
1,CCCCCCCCCCCCN1CCOCC1,-0.528%
2,CCCCCCCCC(=O)OCC(C)OC(=O)CCCCCCCC (stereo not given),2.44% [at 81.1 µM]
3,C=CC(C)(O)CC/C=C(/C)CCC=C(C)C (stereo not given),11.9%
4,O=[N+]([O-])c1ccc(Cl)cc1Cl,4.02%
5,Nc1ccccc1Nc1ccccc1,-1.35%
6,Cc1c(Cl)cccc1Nc1ccccc1C(=O)O,-4.73%
7,CCCCCCCCCCCCCCCCC(=O)O,1.02%
8,CC(O)CN (stereo not given),-5.53%
9,CCC[Si](OC)(OC)OC,1.58%
10,CCCCOC(=O)CC#N,-0.872% [at 81.1 µM]
11,O=C(O)CCc1nc2ccccc2[nH]1,8.35%
12,CO[C@@H]1[C@@H](O[C@@H]2O[C@H](C)[C@@H](O[C@H]3C[C@@](C)(O)[C@@H](O)[C@H](C)O3)[C@H](N(C)C)[C@H]2O)[C@@H](CC=O)C[C@@H](C)[C@@H](O[C@@H]2CC[C@H](N(C)C)[C@@H](C)O2)/C=C/C=C/C[C@@H](C)OC(=O)C[C@H]1OC(C)=O,-0.0891%
13,COc1ccc(C(=O)c2ccc(C)cc2)c(O)c1,7.62% [at 81.1 µM]
14,C=CC(=O)OCCCCCCCCCC,2.79%
15,Clc1cccc(C(c2ccc3nc[nH]c3c2)n2ccnc2)c1 (stereo not given),4.46%
16,CC/C=C/CCO,1.75% [at 81.1 µM]
17,OCC(O)c1ccccc1 (stereo not given),-4.96%
18,O=C(O)COCC(=O)O,7.6% [at 81.1 µM]
19,Cc1c(N=C=O)cccc1N=C=O,9.03% [at 81.1 µM]
20,Cc1ccc2ccccc2c1[N+](=O)[O-],-4.28%
